# The panel holds about 83,000 compounds, 20% with a hit somewhere; the sample as a whole holds those more often.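 96-well plates, one dose, 48 hours. Percent growth reported; active if below 10.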 A number with no mark means an inactive call. Active and inactive are the calls of the source.
# Columns and labels:
# Assay in all cases: NCI-60 one-dose screen, 48 h (100 = growth as untreated, 0 = no growth, -100 = all killed)
# Settings in all cases: 10 µM unless noted
# SR leukemia = test system: SR leukemia
# OVCAR-8 ovarian = test system: OVCAR-8 ovarian
# OVCAR-5 ovarian = test system: OVCAR-5 ovarian
# OVCAR-4 ovarian = test system: OVCAR-4 ovarian
# SK-OV-3 ovarian = test system: SK-OV-3 ovarian
# IGROV1 ovarian = test system: IGROV1 ovarian
# OVCAR-3 ovarian = test system: OVCAR-3 ovarian
# HS 578T breast = test system: HS 578T breast
# NCI/ADR-RES ovarian = test system: NCI/ADR-RES ovarian
# RPMI-8226 leukemia = test system: RPMI-8226 leukemia
SMILES,growth (SR leukemia),growth (OVCAR-8 ovarian),growth (OVCAR-5 ovarian),growth (OVCAR-4 ovarian),growth (SK-OV-3 ovarian),growth (IGROV1 ovarian),growth (OVCAR-3 ovarian),growth (HS 578T breast),growth (NCI/ADR-RES ovarian),growth (RPMI-8226 leukemia)
O=C(NOC1OC(CO)C(O)C(O)C1O)Nc1ccccc1 (stereo not given),75.2%,103%,100%,105%,95.7%,111%,105%,103%,109%,
CSc1ccc(C(=O)C[n+]2cccc(C)c2)cc1,,106%,104%,113%,102%,106%,104%,98.4%,104%,98.2%
COc1cc2c(/C=C3/C(=O)Nc4ccc(O)cc43)c(Cl)n(Cc3cc(OC)c(OC)c(OC)c3)c2cc1C,-38.1% (active),,74.1%,21.8%,38.5%,26.9%,,4.73% (active),9.32% (active),
COc1cc(NC(C)CCCN2C(=O)c3ccccc3C2=O)c2nccc(C)c2c1OC (stereo not given),33%,91.6%,110%,70.5%,107%,44.1%,,98.7%,74%,
COc1ccc(CCNC=O)cc1OC,117%,107%,99.7%,100%,114%,94%,110%,105%,97.4%,
N#CC(C#N)=C(C#N)c1c[nH]c2ccccc12,58.1%,87.7%,102%,73.5%,82.7%,75.2%,74.7%,87.7%,96.1%,
CC[C@H]1[C@@H]2C=C[C@@H]3[C@H]4C/C=C\C(=O)NCCC[C@@H]5NC(=O)/C(=C(O)/C=C/[C@@H]4C[C@@H]3[C@H]2C[C@H]1C)C5=O,,-54.8% (active),41.6%,-31.5% (active),1.98% (active),-66.5% (active),-94.7% (active),-2.24% (active),-57.2% (active),6.24% (active)
CN(C)CCCOc1c(Br)cc(/C=C/C(=O)N(C)CCc2cc(Br)c(OCCCN(C)C)c(Br)c2)cc1Br,-34.5% (active),,79.1%,79.7%,102%,48.2%,75.7%,75.7%,56.6%,
Cc1cc[n+](CCCC[n+]2ccc(C)cc2)cc1,97.3%,108%,104%,114%,116%,99.7%,106%,104%,97.8%,
O=C(C[n+]1cccc(Br)c1)c1ccc2c(c1)CCCC2,,108%,96.2%,114%,89.7%,101%,99.9%,105%,,96%
COc1ccc(C(=O)Cn2cnc3c(Nc4cc(C(=O)Nc5ccc(N6CCN(CCO)CC6)cc5)ccc4C)ncnc32)cc1,,104%,104%,106%,99.2%,110%,100%,97.7%,104%,96.7%
O=c1cc(Cl)[nH]c(=O)[nH]1,,104%,105%,109%,85.2%,109%,109%,103%,105%,98.6%
O=C(O)c1ccc2nc(-c3ccc(OCCCCCOc4ccc(-c5nc6ccc(C(=O)O)cc6[nH]5)cc4)cc3)[nH]c2c1,,49%,9.11% (active),82.6%,48.8%,109%,,82.7%,33.1%,123%
COC(=O)c1oc2c(C(C)=O)c(OCCN3CCCCC3)ccc2c1C,,107%,107%,161%,107%,-8.51% (active),,107%,95.5%,97.6%
Oc1ccc(O)c(-[n+]2ccccc2)c1,,99.5%,108%,108%,98.7%,107%,109%,96%,108%,99.7%
CN1CCN(CC(O)COc2c(Br)c(Br)c(Br)c3c2OC(C)(C)C3)CC1 (stereo not given),,91.1%,78.9%,82.3%,109%,-66.9% (active),,55.5%,64.5%,-11.3% (active)
CCOc1ccccc1C(=O)N1CCN(c2cc(Cl)cc(Cl)c2)CC1,,11.2%,46.6%,31.7%,25.8%,13.8%,-22.7% (active),41.3%,14.5%,1.53% (active)
COc1ccc(NC(=O)COCCOCCNC[C@@H]2C(=O)O[C@H]3[C@H]2CC/C(COC(=O)OC/C2=C/CC[C@@]4(C)O[C@H]4[C@H]4OC(=O)[C@@H](CN(C)C)[C@@H]4CC2)=C\CC[C@@]2(C)O[C@@H]32)c(O)c1C(N)=O,,32.4%,91%,31.3%,79.4%,26.6%,0.0325% (active),79.2%,101%,38.4%
CCCc1nn2c(CCC(=O)c3nc4ccc([N+](=O)[O-])cc4[nH]3)nnc2s1,,109%,97.5%,100%,110%,101%,109%,91.1%,104%,133%
Nc1ncc(-c2ccc3ncnc(Nc4cncc(Cl)c4)c3c2)cn1,,76.8%,52%,66.8%,46.5%,7.85% (active),59.9%,61.6%,82.2%,50.1%
Cc1cn(-c2cc(C(=O)Nc3cccc(-n4ccc5c(NC(=O)c6ccccc6)nccc54)c3)cc(C(F)(F)F)c2)cn1,,4.81% (active),35.6%,75.7%,13.1%,7.51% (active),-67.7% (active),,4.71% (active),-51.7% (active)
O=C(O)c1ccc(-n2cc(/C=N/Nc3ccccc3F)c(-c3ccc(O)cc3)n2)cc1,,88.4%,80.9%,94.8%,102%,81%,82.7%,92.4%,80%,59.1%
C/C(=N\N=C1/SCC(=O)N1c1ccccc1)c1ccco1,,103%,117%,146%,115%,60.8%,,104%,104%,72.2%
CCc1cccc(C)c1NC(=O)c1sc2nc3c(cc2c1N)CCCCC3,,28.9%,45%,63.9%,36.9%,46.5%,3.96% (active),36%,14.2%,12.2%
c1ccc(-c2nc3sc(C(c4ccccc4)c4ccccc4)nn3c2-c2ccccc2)cc1,,104%,103%,103%,94.7%,86.4%,100%,106%,95.3%,108%
O=C(Nc1ccc(-n2cc(-c3ccncc3)c(-c3ccc(O)c(Cl)c3)n2)cc1)Nc1cccc(Cl)c1Cl,,62%,101%,78.7%,81.7%,77.9%,55.3%,,66.7%,12.7%
Cc1cc(-c2ccccc2)nc2ccccc12,,98.1%,115%,90.1%,74.9%,92.5%,105%,97.3%,102%,83.3%
N#CC1=C(N)Oc2c(ccc3ccccc23)C1c1cc(=O)oc2ccc(Cl)cc12 (stereo not given),,27.7%,51.6%,65.8%,16.9%,39.8%,-9.67% (active),47.5%,12.2%,30.7%
CC(C)(C)OC(=O)N1CCN(CCn2cc(C(F)(F)F)c3c(Cl)ncnc32)CC1,,-61.4% (active),108%,103%,96.9%,-69.5% (active),85.2%,82.5%,104%,86.3%
